Experimental data: PubChem BioAssay (EPA / NIEHS)
Calls of active or inactive are those of the source. Rule for the calls: active = hit-call score of the fitted dose curve at least 0.9, where 1 is the maximum; inactive = score below 0.9.

What was measured:
[1] = ATG_CRE_CIS: Attagene CIS-FACTORIAL HepG2 Assay for human cAMP Responsive Element (CRE) binding protein 3 (AID 2282926); conditions: HepG2 CRE cis-reporter, Attagene multiplexed mRNA; actives raise or lower the signal
Procedure, shortened: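 Transfected HepG2 were treated for 24 hours, then RNA was extracted and reporter cDNA amplified with sequence-specific primers. Labelled fragments were separated by capillary electrophoresis, and the CRE signal was fitted bidirectionally with DMSO as baseline.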

[2] = target: CCAAT/enhancer-binding protein beta (Homo sapiens) (UniProt P17676); assay: ATG_C_EBP_CIS: Attagene CIS-FACTORIAL HepG2 Assay for human CCAAT/Enhancer Binding Protein (C/EBP) beta (AID 2282927); conditions: HepG2 Attagene cis-factorial transcription factor reporter; actives raise or lower the signal
Procedure, shortened: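 HepG2, transient MRTU transfection, 24 h treatment. RT-PCR plus CE fluorescence; DMSO negative control, bidirectional fit.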

[3] = ATG_AP_1_CIS: Attagene CIS-FACTORIAL HepG2 Assay for human Activator Protein 1 (AP-1) (AID 2282931); conditions: HepG2 Attagene cis-factorial AP-1 reporter mRNA; actives raise or lower the signal
Procedure, shortened: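 Endogenous transcription-factor activity in human HepG2 liver cells is read through a cis-promoter reporter transcript, sampled 24 h after dosing. Detection uses RT-PCR with capillary electrophoresis; values come from bidirectional fitting relative to DMSO.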

[4] = ATG_AP_2_CIS: Attagene CIS-FACTORIAL HepG2 Assay for human Activator Protein 2 (AP-2) (AID 2282932); conditions: HepG2 AP-2 cis-reporter, Attagene transcription factor profiling; actives raise or lower the signal
Procedure, shortened: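 HepG2 cells transiently transfected with cis-element reporter units and exposed for 24 h. Reporter mRNA measured by RT-PCR, FAM labelling, HpaI digestion and capillary electrophoresis. Changes in either direction fitted relative to DMSO.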

[5] = ATG_BRE_CIS: Attagene CIS-FACTORIAL HepG2 Assay for human Bone Morphogenetic Protein (BMP) Response Element (BRE) (AID 2282933); conditions: HepG2 BMP response element reporter, Attagene transcription factor profiling; actives raise or lower the signal
Procedure, shortened: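 Transient MRTU transfection of human HepG2 liver cells; 24 h compound treatment; total RNA isolated, reverse-transcribed, PCR-amplified, 6-FAM labelled, HpaI-cut, capillary electrophoresis. DMSO = negative control/baseline, bidirectional fit.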

[6] = ATG_E_Box_CIS: Attagene CIS-FACTORIAL HepG2 Assay for human Enhancer Box (E-box) (AID 2282936); conditions: HepG2 E-box cis-reporter transcription, actives raise or lower the signal
Procedure, shortened: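 HepG2 cells transiently transfected with multiplexed cis-element reporter units, dosed 24 h; reporter mRNA quantified by RT-PCR, 6-FAM labelling, HpaI digestion and capillary electrophoresis. E-box (USF1) signal fitted bidirectionally vs DMSO.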

[7] = ATG_M_61_CIS: Attagene CIS-FACTORIAL HepG2 Assay for M61 Transcription Factor (Internal Marker) (AID 2282937); conditions: HepG2 Attagene CIS-FACTORIAL M61 internal marker reporter; actives raise or lower the signal
Procedure, shortened: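 Cells were transfected with reporter units under cis-regulatory promoters, treated with chemicals for 24 h, then lysed for RNA. Reporter transcripts were quantified by RT-PCR and capillary electrophoresis, and activity was fitted bidirectionally against DMSO.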

[8] = ATG_EGR_CIS: Attagene CIS-FACTORIAL HepG2 Assay for human Early Growth Response 1 (EGR1) (AID 2282938); conditions: HepG2 Attagene CIS-FACTORIAL EGR reporter mRNA; actives raise or lower the signal
Procedure, shortened: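 Endogenous TF activity in HepG2 liver cells was gauged through cis-promoter reporter constructs transiently transfected. After 24 h dosing, reporter mRNA was quantified by RT-PCR and capillary electrophoresis, and curves fitted in both directions versus DMSO.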

[9] = ATG_Ets_CIS: Attagene CIS-FACTORIAL HepG2 Assay for human Erythroblast Transformation Specific (ETS) (AID 2282941); conditions: HepG2 ETS cis-reporter transcription, actives raise or lower the signal
Procedure, shortened: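 After transient cis-reporter transfection, HepG2 cells receive test chemical for 24 h. Reporter mRNA levels, measured by RT-PCR and capillary electrophoresis fluorescence, are analysed bidirectionally relative to the DMSO baseline.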

[10] = ATG_FoxO_CIS: Attagene CIS-FACTORIAL HepG2 Assay for human Forkhead box O (FoxO) (AID 2282943); conditions: HepG2 Attagene cis-reporter, FoxO element, mRNA; actives raise or lower the signal
Procedure, shortened: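 Transfected HepG2 reporter cells exposed to test chemical for 24 h; reporter RNA measured by reverse transcription, PCR and fluorescent capillary electrophoresis; curves fitted for increases and decreases against DMSO.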

[11] = ATG_GATA_CIS: Attagene CIS-FACTORIAL HepG2 Assay for human GATA Binding Protein (AID 2282944); conditions: HepG2 GATA cis-element reporter, Attagene multiplex mRNA; actives raise or lower the signal
Procedure, shortened: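 Transient MRTU transfection, HepG2, 24 h compound exposure. Total RNA → oligo(dT) RT → PCR → 6-FAM primer extension → HpaI cut → CE. Bidirectional fit vs DMSO.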

[12] = ATG_M_32_CIS: Attagene CIS-FACTORIAL HepG2 Assay for M32 Transcription Factor (Internal Marker) (AID 2282949); conditions: HepG2 Attagene cis-factorial M32 reporter, mRNA; actives raise or lower the signal;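 note: background control marker of the multiplexed CIS panel rather than a real target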
Procedure, shortened: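 Fluorescent capillary electrophoresis peaks of HpaI-digested, FAM-labelled RT-PCR reporter products give the signal. Source: transiently transfected human liver HepG2 cells, 24 h after chemical dosing; bidirectional fitting against DMSO.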

[13] = ATG_M_06_CIS: Attagene CIS-FACTORIAL HepG2 Assay for M06 Transcription Factor (Internal Marker) (AID 2282950); conditions: HepG2 Attagene CIS-FACTORIAL M06 internal marker reporter; actives raise or lower the signal
Procedure, shortened: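 Read-out is fluorescence of labelled reporter cDNA fragments resolved by capillary electrophoresis after RT-PCR. Cells: HepG2 carrying transfected cis-promoter reporter units, treated 24 h. Gain or loss of signal fitted relative to DMSO.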

[14] = ATG_MRE_CIS: Attagene CIS-FACTORIAL HepG2 Assay for human Metal Responsive Element (MRE) (AID 2282954); conditions: HepG2 MRE cis-reporter transcription, Attagene multiplex; actives raise or lower the signal
Procedure, shortened: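 HepG2 cells transiently transfected with cis-element-driven reporter units; mRNA measured 24 h after dosing. Reporter transcripts quantified by RT-PCR, FAM labelling, HpaI digestion and capillary electrophoresis; bidirectional fit versus DMSO.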

[15] = target: Paired box protein Pax-6 (Homo sapiens) (UniProt P26367); assay: ATG_Pax6_CIS: Attagene CIS-FACTORIAL HepG2 Assay for human Paired Box 6 (PAX6) (AID 2282956); conditions: HepG2 CIS-FACTORIAL PAX6 reporter transcription, RNA readout; actives raise or lower the signal
Procedure, shortened: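 After twenty-four hours of chemical exposure, transfected HepG2 cells are harvested for RNA. Cis-promoter reporter transcripts are amplified, fluorescently labelled and sized by capillary electrophoresis, with gain and loss of signal scored against DMSO.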

[16] = ATG_PXRE_CIS: Attagene CIS-FACTORIAL HepG2 Assay for human Pregnane X Receptor Element (PXRE) (AID 2282957); conditions: HepG2 Attagene CIS-FACTORIAL PXRE reporter, mRNA; actives raise or lower the signal
Procedure, shortened: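 Multiplexed cis-reporter assay in transiently transfected human HepG2 cells; 24 h chemical exposure. Reporter transcripts quantified by RT-PCR with fluorescent labeling and capillary electrophoresis.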

[17] = target: Transcription factor Sp1 (Homo sapiens) (UniProt P08047); assay: ATG_Sp1_CIS: Attagene CIS-FACTORIAL HepG2 Assay for human Specificity Protein 1 (Sp1) (AID 2282961); conditions: HepG2 Sp1 cis-reporter transcription, actives raise or lower the signal
Procedure, shortened: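 Endogenous Sp1 activity was gauged in human liver HepG2 cells bearing transfected reporter units under a cis-regulating promoter. After 24 h dosing, reporter mRNA was quantified by RT-PCR with capillary electrophoresis, and activity fitted bidirectionally versus DMSO.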

[18] = ATG_SREBP_CIS: Attagene CIS-FACTORIAL HepG2 Assay for human Sterol Regulatory Element Binding (SREBP) (AID 2282962); conditions: HepG2 Attagene cis-factorial SREBP reporter, mRNA; actives raise or lower the signal
Procedure, shortened: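 Twenty-four hours after chemical dosing of transfected HepG2 cultures, reporter RNA was converted to cDNA, amplified, end-labelled with 6-FAM and resolved by capillary electrophoresis. Responses were fitted relative to DMSO.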

[19] = target: Signal transducer and activator of transcription 3 (Homo sapiens) (UniProt P40763); assay: ATG_STAT3_CIS: Attagene CIS-FACTORIAL HepG2 Assay for human Signal Transducer and Activator of Transcription 3 (STAT3) (AID 2282963); conditions: HepG2, Attagene cis-factorial STAT3 reporter transcription; actives raise or lower the signal
Procedure, shortened: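 HepG2 cells transiently transfected with multiple cis-element-driven reporter units report endogenous transcription factor activity. After 24 h compound exposure, reporter mRNA is measured by RT-PCR, 6-FAM labelling, HpaI digestion and capillary electrophoresis. Fitted bidirectionally versus DMSO.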

[20] = ATG_TAL_CIS: Attagene CIS-FACTORIAL HepG2 Assay for human TAL Basal Promoter (AID 2282966); conditions: HepG2 Attagene cis-factorial TAL promoter reporter; actives raise or lower the signal;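 note: background control endpoint measuring basal TAL promoter reporter mRNA not a specific factor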
Procedure, shortened: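 Steps: transfect HepG2 with multiple reporter transcription units; dose 24 h; isolate RNA, reverse-transcribe, PCR-amplify, label with 6-FAM, digest with HpaI; resolve by capillary electrophoresis. Bidirectional fitting against DMSO baseline.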

Measured: AC50

CCAAT/enhancer-binding protein beta (Homo sapiens), sequence (P17676 whole entry, looked up): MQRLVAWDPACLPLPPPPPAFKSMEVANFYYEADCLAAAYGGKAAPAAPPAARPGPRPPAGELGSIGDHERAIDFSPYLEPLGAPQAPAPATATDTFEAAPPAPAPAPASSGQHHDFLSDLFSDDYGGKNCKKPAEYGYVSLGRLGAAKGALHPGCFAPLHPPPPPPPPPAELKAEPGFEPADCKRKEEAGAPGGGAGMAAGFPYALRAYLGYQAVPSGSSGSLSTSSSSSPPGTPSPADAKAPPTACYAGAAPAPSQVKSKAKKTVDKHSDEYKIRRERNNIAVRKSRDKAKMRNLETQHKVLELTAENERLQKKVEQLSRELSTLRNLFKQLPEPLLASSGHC
Signal transducer and activator of transcription 3 (Homo sapiens), sequence (P40763 whole entry, looked up): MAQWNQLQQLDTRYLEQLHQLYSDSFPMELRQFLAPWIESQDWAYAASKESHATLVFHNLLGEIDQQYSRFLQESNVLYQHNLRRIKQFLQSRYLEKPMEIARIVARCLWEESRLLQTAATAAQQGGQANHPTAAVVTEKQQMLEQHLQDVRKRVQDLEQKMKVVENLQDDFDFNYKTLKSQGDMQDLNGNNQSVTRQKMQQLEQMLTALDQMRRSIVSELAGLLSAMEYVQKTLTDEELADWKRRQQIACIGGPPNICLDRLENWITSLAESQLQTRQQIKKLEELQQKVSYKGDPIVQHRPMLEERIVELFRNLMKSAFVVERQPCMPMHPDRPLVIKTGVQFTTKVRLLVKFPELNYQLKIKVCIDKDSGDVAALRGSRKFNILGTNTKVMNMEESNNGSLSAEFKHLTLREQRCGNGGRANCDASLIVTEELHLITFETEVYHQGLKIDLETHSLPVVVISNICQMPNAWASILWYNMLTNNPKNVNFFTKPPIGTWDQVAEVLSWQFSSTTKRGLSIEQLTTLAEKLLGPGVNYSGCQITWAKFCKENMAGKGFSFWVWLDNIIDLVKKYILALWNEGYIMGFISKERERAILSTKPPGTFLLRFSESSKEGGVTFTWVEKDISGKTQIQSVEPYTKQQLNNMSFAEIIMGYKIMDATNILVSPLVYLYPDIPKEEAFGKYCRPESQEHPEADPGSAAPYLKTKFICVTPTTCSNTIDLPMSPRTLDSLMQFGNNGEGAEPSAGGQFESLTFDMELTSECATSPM
Paired box protein Pax-6 (Homo sapiens), sequence (P26367 whole entry, looked up): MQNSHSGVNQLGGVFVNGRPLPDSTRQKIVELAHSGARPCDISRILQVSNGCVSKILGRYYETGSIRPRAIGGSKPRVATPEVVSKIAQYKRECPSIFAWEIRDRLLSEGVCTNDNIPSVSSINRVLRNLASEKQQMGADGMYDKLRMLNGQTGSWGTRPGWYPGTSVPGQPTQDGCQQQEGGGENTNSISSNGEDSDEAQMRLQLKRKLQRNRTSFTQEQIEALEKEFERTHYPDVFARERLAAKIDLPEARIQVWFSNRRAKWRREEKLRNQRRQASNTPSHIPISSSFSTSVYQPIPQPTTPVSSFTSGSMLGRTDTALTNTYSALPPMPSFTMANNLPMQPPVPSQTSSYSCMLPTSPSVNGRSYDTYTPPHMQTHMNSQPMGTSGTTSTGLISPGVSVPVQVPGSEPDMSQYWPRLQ
Transcription factor Sp1 (Homo sapiens), sequence (P08047 whole entry, looked up): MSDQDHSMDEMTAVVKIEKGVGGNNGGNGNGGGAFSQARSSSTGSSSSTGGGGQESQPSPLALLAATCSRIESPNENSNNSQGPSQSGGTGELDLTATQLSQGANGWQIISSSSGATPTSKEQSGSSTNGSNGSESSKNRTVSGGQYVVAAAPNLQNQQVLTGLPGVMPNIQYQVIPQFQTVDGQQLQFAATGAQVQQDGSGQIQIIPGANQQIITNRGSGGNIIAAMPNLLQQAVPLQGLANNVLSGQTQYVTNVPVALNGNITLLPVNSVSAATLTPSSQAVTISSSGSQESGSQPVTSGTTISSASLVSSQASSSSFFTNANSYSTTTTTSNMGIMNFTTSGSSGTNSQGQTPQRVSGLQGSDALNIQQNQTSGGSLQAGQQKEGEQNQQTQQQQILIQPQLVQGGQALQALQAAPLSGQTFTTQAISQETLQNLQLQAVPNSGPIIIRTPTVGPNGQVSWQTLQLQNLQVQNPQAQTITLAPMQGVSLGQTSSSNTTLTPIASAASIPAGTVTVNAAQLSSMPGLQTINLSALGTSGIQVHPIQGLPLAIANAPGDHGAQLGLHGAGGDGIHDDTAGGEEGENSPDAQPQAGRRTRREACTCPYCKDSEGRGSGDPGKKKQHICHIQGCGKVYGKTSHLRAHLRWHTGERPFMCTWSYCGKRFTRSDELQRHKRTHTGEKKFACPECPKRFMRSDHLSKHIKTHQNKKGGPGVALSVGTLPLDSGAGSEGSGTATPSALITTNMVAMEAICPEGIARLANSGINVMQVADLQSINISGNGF

CCCCCCC1CCC(=O)O1 (stereo not given)
inactive: [1] | [2] | [3] | [4] | [5] | [6] | [7] | [8] | [9] | [10] | [11] | [12] | [13] | [14] | [15] | [16] | [17] | [18] | [19] | [20]

CCOc1ccc2c(c1)C(C)CC(C)(C)N2 (stereo not given)
active: [16] 2 µM
inactive: [1] | [2] | [3] | [4] | [5] | [6] | [7] | [8] | [9] | [10] | [11] | [12] | [13] | [14] | [15] | [17] | [18] | [19] | [20]

O=[N+]([O-])c1ccccc1C(F)(F)F
inactive: [1] | [2] | [3] | [4] | [5] | [6] | [7] | [8] | [9] | [10] | [11] | [12] | [13] | [14] | [15] | [16] | [17] | [18] | [19] | [20]

Sc1nc2ccccc2s1
inactive: [1] | [2] | [3] | [4] | [5] | [6] | [7] | [8] | [9] | [10] | [11] | [12] | [13] | [14] | [15] | [17] | [18] | [19] | [20]
active: [16] 80.6 µM

CCCCNC(N)=O
active: [16] 68.7 µM
inactive: [1] | [2] | [3] | [4] | [5] | [6] | [7] | [8] | [9] | [10] | [11] | [12] | [13] | [14] | [15] | [17] | [18] | [19] | [20]

O=C(c1ccccc1)c1ccccc1O
inactive: [1] | [2] | [3] | [4] | [5] | [6] | [7] | [8] | [9] | [10] | [11] | [12] | [13] | [14] | [15] | [17] | [18] | [20]
active: [16] 26.7 µM | [19] 154 µM

CCC(C)=NO
inactive: [1] | [2] | [3] | [4] | [5] | [6] | [7] | [8] | [9] | [10] | [11] | [12] | [13] | [14] | [15] | [16] | [17] | [18] | [19] | [20]
